# Laboratory results as given in PubChem BioAssay.
# Active and inactive are the calls of the source. Unless noted, how the calls were made is not given here.
# Key:
# [1] = viability loss with induced miR-34 in A549 – imaging, A549 dox-inducible miR-34, nuclei and caspase counts, primary screen (AID 1347080;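 active means compounds whose cell count with miR-34 switched on is under 0.7 times the count with it off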); details: A549 miR-34 inducible, Hoechst nuclei count, 48 h
# [2] = blockers of cellular phospholipid synthesis – cell-based, LOPAC library, screen 4, primary screen (AID 1347384); details: animal cells, phospholipid biosynthesis inhibition screen; at 10 µM
# [3] = galactose survival enhancers in mitochondrial complex I cybrids – cell-based, galactose medium, ATP luminescence, primary screen (AID 1645843;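 active means z-score of at least 1.8 in each of two replicates, scored against plate mean and spread of sample wells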;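 further: positive z means more ATP and so rescue of galactose-driven cybrid death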); details: complex I mutant cybrid cells, 72 h, stronger effect = higher value
# [4] = compounds altering circadian rhythm period length – cell-based, LOPAC library, luminescence reporter (AID 2774); details: circadian reporter cells, at 7 µM, actives lie on both sides;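 further: values are relative to mean of DMSO wells on each plate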
# [5] = P. berghei load reduction in hepatocytes – cell-based, HepG2, luciferase luminescence, HepG2 viability, primary screen (AID 624349; in the data active means parasite load remaining mostly below about 12%, no sharp cut-off; inactive means mostly above about 10%;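 further: 100% = mean of DMSO negative control wells on the same plate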); details: P. berghei liver stage in HepG2, luciferase luminescence, concentration not given here; parasite load remaining: stronger effect = lower value; viability: measured here: HepG2 viability without parasites
# [6] = tested on: Hepatitis C virus NS3 helicase; experiment: blockers of NS3h binding to ssDNA – biochemical, fluorescence polarization, LOPAC1280 library, primary screen (AID 687035; in the data active means inhibition above about 37%); details: Purified HCV NS3 helicase, Cy5-dT15 ssDNA binding fluorescence polarization; stronger effect = higher value; concentration not given here
# [7] = compounds altering Cy5-DNA-NS3h complex signal – biochemical, LOPAC1280, artefact control for HCV NS3 helicase inhibitor project (AID 687037); details: Cy5-DNA-NS3h complex fluorescence interference counterscreen
# [8] = compounds altering HSF1 focus formation in cells – imaging, Selleck Cancer Library (AID 1347162; in the data active means plate-normalised HSF1 focus index below about 0.46); details: human cells, HSF1 nuclear foci imaging, at 10 µM; SSMD: measured here: HSF1 foci SSMD mean; cell count: measured here: cell number; plate-normalised HSF1 focus index: stronger effect = lower value
# [9] = compounds altering viability of human ES cells (AID 493140); details: human embryonic stem cell survival screen; stronger effect = higher value;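 further: cells exposed to compounds for four days before counting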
# [10] = chitosan synthesis blockers in C. neoformans – flow cytometry, Cibacron Brilliant Red staining (AID 1347148); details: Cryptococcus neoformans chitosan, stronger effect = lower value; at 10 µM unless noted;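 further: compound exposure lasted three days at 37 degrees C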
# [11] = target: NAD(+) hydrolase SARM1 (Homo sapiens) (UniProt Q6SZW1); experiment: blocking NAD cleavage by SARM1 SAM-TIR – cell lysate, NAD-Glo luminescence (AID 1508614;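 active means compound whose remaining NAD level is above about 45 nM, limit read from the data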); details: SAM-TIR HEK293T lysate NADase, at 1 µM, stronger effect = higher value
# [12] = MELAS cybrid and Rieske KO viability enhancers – cell-based, MELAS cybrids, Rieske KO mouse fibroblasts, CellTiter-Glo, primary screen (AID 1508586;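 active means mean z-score across replicates of 1.96 or higher in either the MELAS or the Rieske mutant cell line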;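 further: z relative to plate mean and SD of compound and empty wells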); details: low glucose
# [13] = stronger effect = lower value, cell number ratio, induced over uninduced
# [14] = measured here: relative caspase fold change +Dox/-Dox
# [15] = measured here: total cells with miR-34 induction, stronger effect = lower value
# [16] = measured here: total cells without miR-34 induction
# NAD(+) hydrolase SARM1 (Homo sapiens), sequence (Q6SZW1 whole entry, looked up): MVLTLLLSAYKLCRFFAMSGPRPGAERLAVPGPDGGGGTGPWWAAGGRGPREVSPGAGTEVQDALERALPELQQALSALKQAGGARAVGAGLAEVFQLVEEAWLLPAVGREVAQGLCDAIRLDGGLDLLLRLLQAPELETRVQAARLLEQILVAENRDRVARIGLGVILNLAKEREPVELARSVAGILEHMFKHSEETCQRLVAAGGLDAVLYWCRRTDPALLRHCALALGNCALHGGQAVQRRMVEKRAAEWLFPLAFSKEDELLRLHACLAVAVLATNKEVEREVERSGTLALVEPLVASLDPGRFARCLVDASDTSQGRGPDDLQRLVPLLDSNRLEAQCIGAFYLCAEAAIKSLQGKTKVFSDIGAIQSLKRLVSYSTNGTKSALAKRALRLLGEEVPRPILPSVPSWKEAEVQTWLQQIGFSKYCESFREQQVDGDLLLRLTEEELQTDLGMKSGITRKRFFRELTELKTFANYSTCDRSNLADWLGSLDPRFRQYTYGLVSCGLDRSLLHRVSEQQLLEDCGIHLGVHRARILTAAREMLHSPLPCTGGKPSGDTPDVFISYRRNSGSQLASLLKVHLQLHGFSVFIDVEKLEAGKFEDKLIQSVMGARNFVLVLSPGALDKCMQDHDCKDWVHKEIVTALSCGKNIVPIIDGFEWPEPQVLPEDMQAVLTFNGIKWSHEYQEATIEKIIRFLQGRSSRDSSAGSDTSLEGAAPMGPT
structure (smiles),measurement,setting,value
CO[C@H]1O[C@@H]2O[C@]3(C)CC[C@@H]4[C@@H](C)CC[C@H]([C@H]1C)[C@]24OO3,fold change,[1]; [13],0.984 (inactive)
same,fold change,[1]; [14],1.93
same,cell count,[1]; [15],9680
same,cell count,[1]; [16],9830
same,outcome,[2],inactive
same,z-score,[3],-0.71 (inactive)
Nc1ncnc2c1c(-c1ccc(Oc3ccccc3)cc1)cn2C1CCCC1,period change,[4],0.07 h (inactive)
same,parasite load remaining,[5],28.7% (inactive)
same,viability,[5],78.8%
same,inhibition,[6],2% (inactive)
same,fluorescence ratio (interference),[7],1 (inactive)
same,fold change,[1]; [13],1.28 (inactive)
same,fold change,[1]; [14],0.999
same,cell count,[1]; [15],4440
same,cell count,[1]; [16],3470
same,SSMD,[8],-0.154
same,cell count,[8],6750
same,plate-normalised HSF1 focus index,[8],0.99 (inactive)
same,outcome,[2],inactive
same,z-score,[3],-1.02 (inactive)
CN(C)CC(O)Cn1c2ccc(Br)cc2c2cc(Br)ccc21 (stereo not given),fold change,[1]; [13],0.735 (inactive)
same,fold change,[1]; [14],1.58
same,cell count,[1]; [15],200
same,cell count,[1]; [16],272
same,outcome,[2],inactive
CC[C@H]1OC(=O)[C@H](C)[C@@H](O[C@H]2C[C@@](C)(OC)[C@@H](O)[C@H](C)O2)[C@H](C)[C@@H](O[C@@H]2O[C@H](C)C[C@H](NC)[C@H]2O)[C@](C)(O)C[C@@H](C)CN(C)[C@H](C)[C@@H](O)[C@]1(C)O,fold change,[1]; [13],1.02 (inactive)
same,fold change,[1]; [14],1.41
same,cell count,[1]; [15],10700
same,cell count,[1]; [16],10400
same,outcome,[2],inactive
same,z-score,[3],0.37 (inactive)
CCCCC[C@H](O)/C=C/C=C\CCCCCCCC(=O)O,survival,[9],87.8 (inactive)
same,fold change,[1]; [13],0.929 (inactive)
same,fold change,[1]; [14],1.14
same,cell count,[1]; [15],5740
same,cell count,[1]; [16],6180
same,fold fluorescence,[10],6.42 [at 1 µM] (inactive)
COc1ccccc1CN[C@@H]1CCCN[C@@H]1c1ccccc1,fold change,[1]; [13],0.967 (inactive)
same,fold change,[1]; [14],1.32
same,cell count,[1]; [15],9540
same,cell count,[1]; [16],9860
same,outcome,[2],inactive
same,z-score,[3],-0.42 (inactive)
NC(N)=NCCNS(=O)(=O)c1cccc2cnccc12,survival,[9],124 (inactive)
same,parasite load remaining,[5],46.9% (inactive)
same,viability,[5],111%
same,fold change,[1]; [13],0.914 (inactive)
same,fold change,[1]; [14],0.868
same,cell count,[1]; [15],2220
same,cell count,[1]; [16],2430
same,fold fluorescence,[10],3.91 [at 170.4 µM] (inactive)
CN(CCCOc1ccc(Cc2ccccc2)cc1)CCC(=O)O,fold change,[1]; [13],0.994 (inactive)
same,fold change,[1]; [14],1.84
same,cell count,[1]; [15],9930
same,cell count,[1]; [16],9990
same,outcome,[2],inactive
same,z-score,[3],0.275 (inactive)
O=C(CCSCc1ccco1)NNC(=O)N1Cc2ccccc2Oc2ccc(Cl)cc21,fold change,[1]; [13],0.969 (inactive)
same,fold change,[1]; [14],0.669
same,cell count,[1]; [15],7850
same,cell count,[1]; [16],8100
same,outcome,[2],inactive
same,z-score,[3],1.58 (inactive)
O=C(Nc1ccc2[nH]ncc2c1)C1CCC1,fold change,[1]; [13],1.01 (inactive)
same,fold change,[1]; [14],1.17
same,cell count,[1]; [15],9900
same,cell count,[1]; [16],9790
same,outcome,[2],inactive
same,z-score,[3],0.43 (inactive)
C[C@@H](NCCc1ccc(O)cc1)[C@@H](O)c1ccc(O)cc1,period change,[4],0.07 h (inactive)
same,inhibition,[6],0% (inactive)
same,fluorescence ratio (interference),[7],0.9 (inactive)
same,fold change,[1]; [13],0.982 (inactive)
same,fold change,[1]; [14],1.22
same,cell count,[1]; [15],10600
same,cell count,[1]; [16],10800
same,outcome,[2],inactive
same,remaining NAD,[11],10 nM (inactive)
same,z-score,[3],0.51 (inactive)
COCCOc1cc2nc[nH]c(=O)c2cc1OCCOC,fold change,[1]; [13],1.02 (inactive)
same,fold change,[1]; [14],1.39
same,cell count,[1]; [15],10200
same,cell count,[1]; [16],10100
same,outcome,[2],inactive
same,z-score,[3],1.01 (inactive)
Cc1nc2n(c(=O)c1CCN1CCC(c3noc4cc(F)ccc34)CC1)CCCC2O (stereo not given),inhibition,[6],-4% (inactive)
same,fluorescence ratio (interference),[7],1 (inactive)
same,fold change,[1]; [13],1.04 (inactive)
same,fold change,[1]; [14],0.907
same,cell count,[1]; [15],9980
same,cell count,[1]; [16],9570
same,outcome,[2],inactive
same,remaining NAD,[11],10 nM (inactive)
same,z-score,[3],-0.155 (inactive)
CCCCC/C=C\CC1OC1CCCCCCCC(=O)O (stereo not given),survival,[9],79.6 (inactive)
same,fold change,[1]; [13],0.903 (inactive)
same,fold change,[1]; [14],1.25
same,cell count,[1]; [15],5290
same,cell count,[1]; [16],5850
same,fold fluorescence,[10],2.8 [at 1 µM] (inactive)
O=C1Nc2ccc(I)cc2C1=Cc1cc(Br)c(O)c(Br)c1,inhibition,[6],-1% (inactive)
same,fluorescence ratio (interference),[7],1 (inactive)
same,fold change,[1]; [13],1.04 (inactive)
same,fold change,[1]; [14],0.568
same,cell count,[1]; [15],7930
same,cell count,[1]; [16],7600
same,outcome,[2],inactive
same,z-score,"[12]; MELAS cybrid survival, CellTiter-Glo 48 h, stronger effect = higher value",-0.141 (inactive)
same,z-score,"[12]; Rieske KO mouse fibroblast survival, CellTiter-Glo 72 h",-0.283
O=C1c2ccccc2C(=O)c2c(NCCc3ccc(O)cc3)ccc(NCCc3ccc(O)cc3)c21,inhibition,[6],13% (inactive)
same,fluorescence ratio (interference),[7],1.1 (inactive)
same,fold change,[1]; [13],1.15 (inactive)
same,fold change,[1]; [14],1.12
same,cell count,[1]; [15],4510
same,cell count,[1]; [16],3920
same,SSMD,[8],0.452
same,cell count,[8],6780
same,plate-normalised HSF1 focus index,[8],1.04 (inactive)
same,outcome,[2],active
same,z-score,[3],-0.96 (inactive)
CCCC(=O)O,fold change,[1]; [13],0.924 (inactive)
same,fold change,[1]; [14],0.39
same,cell count,[1]; [15],4770
same,cell count,[1]; [16],5160
same,SSMD,[8],1.8
same,cell count,[8],7190
same,plate-normalised HSF1 focus index,[8],1.11 (inactive)
COC(=O)C1=C(C)NC(C)=C(C(=O)OC)C1c1cccc(NC(=O)NCCCN2CCC(c3cccc(OC)c3)CC2)c1,fold change,[1]; [13],1.58 (inactive)
same,fold change,[1]; [14],0.349
same,cell count,[1]; [15],2200
same,cell count,[1]; [16],1390
same,outcome,[2],inactive
same,z-score,[3],-1.35 (inactive)
CCCCC/C=C\C/C=C\C/C=C\C/C=C\CCCC(=O)O[C@@H](CO)COC(=O)CCCCCCCCCCCCCCCCC,survival,[9],92.4 (inactive)
same,fold change,[1]; [13],0.967 (inactive)
same,fold change,[1]; [14],1.14
same,cell count,[1]; [15],5940
same,cell count,[1]; [16],6140
same,fold fluorescence,[10],5.53 (inactive)
S=c1[nH]c(-c2ccccc2)cn1-c1ccccc1,fold change,[1]; [13],0.982 (inactive)
same,fold change,[1]; [14],1.24
same,cell count,[1]; [15],9110
same,cell count,[1]; [16],9280
same,outcome,[2],inactive
same,z-score,[3],-0.15 (inactive)
